Shown are actives, neighbours in structure and some others; about 21% of the full set was active somewhere.
NS1 inh – inhibitors of influenza NS1 protein function; Potency, µM (doses to about 46.1 µM), inactives show at the top dose activity, positive = more growth; actives 0.4% (n = 270,000); AID 2326; calls by dose curve; further: potency means the concentration at half of the fitted maximal effect; actives are rising curves; nearly all actives have a fitted effect of over 50% in size
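S. cerevisiae expressing influenza A NS1, grown in glucose, washed, then diluted 1:100 into pH 6.0 -URA galactose medium with 23 nl compound. Growth recovery read as OD600; NS1-free strain serves as control.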
Shiga toxin inh – inhibitors of Shiga toxin in Vero cells; Vero cells, Shiga toxin protein synthesis inhibition reporter; inhibition, % at 38.7 µM; actives 9.2% (n = 290,000); in the data active means inhibition mostly above about 28%, no sharp cut-off; inactive means mostly below about 43%; further: 0% is about no effect
CHX counter – counter-screen hit for Shiga toxin inhibitors, cycloheximide | cell reporter, cycloheximide protein synthesis inhibition counterscreen | max response, % | actives 12% (n = 300,000) | AID 2314; in the data active means max response mostly above about 13%, no sharp cut-off; inactive means mostly below about 14%; further: read at 38.3 µM for the half of the compounds with a filed dose; 0% is about no effect
Pf growth 96h – inhibits malaria parasite growth, 96 h | P. falciparum luciferase reporter growth, 96 h | Potency, µM (doses to about 28.7 µM), for inactives: at the highest dose activity change, negative = inhibition, actives largely listed as inhibitors | actives 6.9% (n = 320,000); further: potency means the concentration at half of the fitted maximal effect; on the % scale 0 is the no-effect control and ±100 the full control effect
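Readout is luminescence from an integrated firefly luciferase in P. falciparum. Red cells, 2% hematocrit and 0.05% parasitemia final, were cultured with compound through two parasite generations (96 hours) at 37 C, 5% CO2.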
Pf growth 48h – P. falciparum growth inhibition at 48 hours (one generation); P. falciparum luciferase growth in erythrocytes, 48 h; Potency, µM (highest dose often 28.7 µM), for the others: top-dose activity change, negative = inhibition, actives largely listed as inhibitors; actives 5.9% (n = 310,000); AID 504832; further: potency means the concentration at half of the fitted maximal effect; on the % scale 0 is the no-effect control and ±100 the full control effect
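Cell-based growth assay: transgenic P. falciparum expressing firefly luciferase, cultured in red cells within RPMI 1640 containing 0.5% w/v Albumax, 24 mM bicarbonate and gentamycin. A drop in luciferase activity indicates inhibition.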
Active calls of the source: *; i = inactive; u = inconclusive; x = not tested or not shown; [ ] = dose if it differs, or a comment. Unless noted, the call rests on the fitted dose curve; in most records, active means well fitted inhibition curve with a large enough effect; inconclusive means small, poorly fitted or top-dose-only effect, or another doubt; inactive means no such curve, though single readings can be large or run the other way.

SMILES | NS1 inh | Shiga toxin inh | CHX counter | Pf growth 96h | Pf growth 48h
Cc1noc(C)c1S(=O)(=O)N(CC(=O)O)c1ccc2c(c1)OCO2 | -3% | -16 | -2 | 5.9µM* | 44%
CCNC(=O)COc1ccc(OCc2ccccc2)cc1 | -1% | 102* | 32* | 2% | 17%
CN1CCN(Cc2cc(C(C)(C)C)c(O)c(C(C)(C)C)c2)CC1 | 4% | -10 | -5 | 95% | x
O=C(c1ccco1)N1c2ccccc2Sc2ccccc21 | -33% | 13 | 6 | 18% | u
CCOc1ccccc1NC(=O)C(=O)N/N=C/c1cc(Br)ccc1O | x | 8 | -6 | -26% | 2.3µM*
O=C(CSc1nnc(CCc2nc3ccccc3[nH]2)n1-c1ccccc1)NCc1ccco1 | -4% | -2 | 5 | u | -15%
CC(=O)Nc1ccc(N2C(=O)c3ccc(C(=O)Nc4nnc(SCc5ccc(F)cc5)s4)cc3C2=O)cc1 | 6% | -5 | -2 | 12% | 10%
COc1ccc(N(C)C(=O)Cc2c(C(=O)O)n(C)c3ccccc23)c(OC)c1 | 5% | 1 | -3 | 21% | 19%
CCOC(=O)c1ccc2c(c1)[n+](CC)c(C)n2-c1ccccc1 | 2% | -10 | -5 | u | u
O=C(CSc1nc2ccccc2c(=O)n1-c1ccc(OC(F)F)cc1)NCc1cccs1 | 14% | -7 | 2 | u | u
COC(=O)/C(=C1/Oc2cc(C)oc(=O)c2S1)C(F)(F)F | -20% | 20 | 12 | u | u
COC(C(=O)N1CCC(n2nccc2NC(=O)C2CC2)CC1)c1ccccc1 (centres undefined) | -5% | 107* | 41* | 38% | -6%
Cc1ccc2c(c1)nnn2C1CCN(S(=O)(=O)c2ccc3ccccc3c2)CC1 | 7% | -3 | -2 | -19% | 10µM*
CCOC(=O)c1ccc(CSc2nncn2N)o1 | -6% | -14 | 2 | x | 9%
CC1CN(c2nc3c(c(=O)n(Cc4ccc(Cl)c(Cl)c4)c(=O)n3C)n2C)CC(C)O1 (centres undefined) | -118% | -22 | -2 | x | 6.6µM*
Cc1ccc(NC(=O)C2CCN(S(=O)(=O)c3cccs3)CC2)c(O)c1 | -5% | -8 | -3 | u | u
Cn1c(=O)cc2c3c(c(N4CCCCC4)ccc31)C(=O)c1ccccc1-2 | 2% | 7 | 2 | -16% | u
O=C1[C@@H]2[C@@H]3C[C@@H]([C@H]4ON=C(c5ccc(Cl)cc5Cl)[C@@H]34)[C@@H]2C(=O)N1C1CCCCC1 | 17% | -9 | 31* | u | -10%
O=C(CSc1ncnc2c1oc1ccccc12)NCc1ccco1 | -2% | 51* | 30* | -24%[5.75 µM] | 0%
CC(=O)Nc1c(C#N)c(C(C)(C)C)cn1C | -1% | -3 | 7 | x | 1%
CCC(C)[C@H](NS(=O)(=O)c1ccc(C)cc1)C(=O)N1CCC(C(=O)N2CCC(C(=O)OC)CC2)CC1 (some centres undefined) | -22% | 10 | -1 | -27% | -27%
CC(C)(C)NC(=O)NCCc1ccccc1 | 10% | 59* | 36* | 105% | 88%
CN(C)S(=O)(=O)c1cccc(NC(=S)N/N=C/c2cccc(O)c2)c1 | -1% | 36 | 18 | u | u
COc1ccc(C(C(=O)NC2CCCCC2)N(Cc2cccs2)C(=O)Cc2c[nH]c3ccccc23)cc1OC (centres undefined) | 18% | 2 | 8 | u | 9.3µM*
O=C(O)CS(=O)(=O)CC(=O)NCc1cccc(C(F)(F)F)c1 | 0% | -12 | 1 | 27% | 15%
SMILES | NS1 inh | Shiga toxin inh | CHX counter | Pf growth 96h | Pf growth 48h
COc1ccc(-c2nnc(SCC(=O)N3CCN(c4ccccc4)CC3)o2)cc1OC | 10% | -9 | -2 | -4% | 39%
CCOC(=O)c1ccc(S(=O)(=O)N2CCC(C(=O)NCc3ccccc3OC)CC2)cc1 | x | x | x | 8.3µM* | u
S=C(NCCc1ccccn1)Nc1ccc(Cl)c(Cl)c1 | 7% | 41* | 2 | u | -6%
O=C(O)c1cccc(COc2ccc3c(c2)CCC3)c1 | -59% | 44 | 35* | 29% | u
COc1cc(/C=C/C(=O)N2CCN(Cc3ccccc3)CC2)cc(OC)c1OC | -3% | 11 | -6 | u | x
C[C@@H]1CN=C2N(CCNC(=O)CCC3CCCCC3)[C@H](Cc3ccc(O)cc3)CN21 | -4% | -4 | -3 | 13µM* | 5%
O=C(COCc1cc(-c2ccc3c(c2)OCO3)on1)N1CCN(c2cccc(C(F)(F)F)c2)CC1 | -1% | 17 | -4 | 3% | u
C#CCSc1nnc(-c2ccccc2)c(=O)[nH]1 | -58% | 32 | 2 | u | 7%
Cc1c(C(=O)c2ccccc2)c2ccccc2n1C | -80% | -12 | -6 | 0% | -3%
COc1cc(OC)c(N(C)S(=O)(=O)c2cccc(C(=O)OCC(=O)NCc3ccco3)c2)cc1Cl | x | -12 | 21* | u | u
COc1ccc(CNCC(O)(c2ccccc2)c2ccc(F)cc2)cc1 (centres undefined) | -2% | 24 | 6 | u | 5.2µM*
CC(C)(OC(=O)c1ccc(C#N)cc1)c1cc2ccccc2c(=O)o1 | x | x | x | 24% | 17%
CN(CC(=O)Nc1ccc2c(c1)OCO2)S(=O)(=O)c1cccs1 | -2% | 67* | 47* | u | 84%
COc1cc2c(C(=O)N3CCN(C)CC3)c(C)n(C)c2cc1Br | 5% | -7 | 0 | i | 97%
O=C(c1ccco1)c1cc2c(ccc3ccccc32)oc1=O | -4% | -14 | 2 | -25% | 4%
CC(C)C(C)NC(=O)COc1ccc(S(=O)(=O)N2CCOCC2)cc1Cl (centres undefined) | 0% | 5 | -3 | -23% | u
CN1CCN(c2ccc(Cl)cc2NC(=O)/C=C/c2cccc(F)c2)CC1 | -4% | -24 | 3 | u | 9.3µM*
NC(=O)c1ccc(NC(=S)NCc2ccco2)cc1 | x | 39 | 11* | 12µM* | 21%
O=C(NC(=S)N1CCN(c2ccc(O)cc2)CC1)c1cccs1 | 1% | 84* | 24* | u | 8%
O=C(/C=C/c1ccc(F)cc1)NCc1ccco1 | -5% | 94* | 46* | 8% | 6%
OC(COc1ccc(OCc2ccccc2)cc1)CN1CCOCC1 (centres undefined) | 1% | 36 | 20* | x | 18%
O=C(CS(=O)(=O)Cc1ccccc1)N1CCc2ccccc21 | 9% | 15 | 33* | 0% | 32%
O=C(CSc1ccccc1)NCC1(N2CCCCC2)CCCCC1 | x | x | x | u | -2%
CN1CCN(c2nc(-c3cc4ccccc4o3)cs2)CC1 | 1% | 85* | 48* | 154% | 107%
COc1ccc(OC)c(Nc2nc(-c3sc(NC(=O)c4ccccc4)nc3C)cs2)c1 | 27% | 35 | -2 | -22% | u
SMILES | NS1 inh | Shiga toxin inh | CHX counter | Pf growth 96h | Pf growth 48h
NC(=O)c1ccccc1N/C=C/C(=O)c1ccccc1 | -32% | 56* | 47* | 0% | 258%
CC1(C)CC(=O)C2=C(C1)N(CCN1CCOCC1)C1=C(C(=O)CC(C)(C)C1)C2c1ccc(Cl)cc1 | -14% | -12 | 1 | u | 5.2µM*
O=C(CSCc1c(F)cccc1Cl)NCCc1ccccc1 | -50% | 46* | 21* | 13% | 22%
Cc1cccc(C(C)n2nnc3ccccc32)c1O (centres undefined) | x | x | x | 10µM* | 15µM*
C#CCOCCOCCOCCNc1nc(N2CCN(C(=O)CCCCCCCCCCNC(=O)Cn3cc(CCCCCN)nn3)CC2)nc(N2CCN(C(=O)CCCCCCCCCCNC(=O)Cn3cc(C[C@@H](C)O)nn3)CC2)n1 | x | x | x | 0.29µM* | 0.33µM*
CCc1c(C)sc(NC(=O)/C=C/C(=O)O)c1C(N)=O | -2% | -5 | -2 | 2% | -8%
CCOC(=O)c1c(NC(=O)CSc2nnnn2-c2ccccc2)sc2c1CC(C)(C)NC2(C)C | 19% | -13 | -3 | 2.6µM* | 6.6µM*

Screening results deposited in PubChem by National Center for Advancing Translational Sciences (NCATS).
